# Measured values: PubChem BioAssay AID1845226 (National Center for Advancing Translational Sciences (NCATS), 2023)
# Records with an inconclusive call do not appear. The source made the active and inactive calls. Calls follow the shape of the dose curve; as a rule, active = well fitted inhibition curve with a large enough effect; inconclusive = small, poorly fitted or top-dose-only effect; inactive = no such curve, though single readings can be large or run the other way.
# Assay: Confirmatory fluorescence-based thiol-reactive (MSTI) qHTS assay for identification of artifact compounds
# Conditions: MSTI thiol-reactivity probe, 1 h; series mostly up to 39.2 µM
# Description: PI: Alexander Tropsha Ph.D. UNC Eshelman School of Pharmacy University of North Carolina, Chapel Hill, North Carolina Hits from high-throughput screening (HTS) of chemical libraries are often false positives due to their interference with the assay detection technology. In response to this problem, we generated the largest publicly available library of chemical liabilities and developed a free webtool to predict HTS artifacts, both of which are described herein. More specifically, we generated, curated, and integrated HTS datasets for thiol reactivity, redox activity, and luciferase (firefly and nano) activity. Using these curated datasets, we developed and validated several Quantitative Structure-Interference Relationship (QSIR) models to predict nuisance behavior. […] These models were employed for virtual profiling of the National Center for Advancing Translational Science's (NCATS) in-house library, and 256 compounds for each assay were selected for the experimental validation of nuisance behavior. The BA for these external predictions ranged from 58 to 78% for compounds within the applicability domains of the models. […] The models developed in this study, along with aggregation models previously developed by our group (SCAM Detective) were implemented in "Liability Predictor," an online tool which may be used as part of chemical library design or for triaging HTS hits. Both the models and the curated datasets are publicly available at https://liability.mml.unc.edu/.
# PROTOCOL TABLE SEQUENCE No. (e.g., 1, 2, 3, etc.); PARAMETER (e.g., Cells, Incubation, Reagent, etc.); VALUE; DESCRIPTION. 1; Reagent; 4 uL; […]. 2; Compounds and control; 16 nL; Kalypsis pin tool (Wako USA) equipped with a 1536-well pin head. 3; Incubation; 1 hour. 4; Detection; Fluorescence, ViewLux microplate reader, 525 nm excitation, 598 nm emission. NOTES (numbers refer to Sequence numbers above) 1. Assays determining (E)-2-(4-mercaptostyryl)-1,3,3-trimethyl-3H-indol-1-ium (MSTI) reactivity were performed as previously described in the literature with modifications for the quick identification of compounds reacting with thiol. In brief, 4 uL of MSTI or positive control Acetyl-MSTI (final concentrations of 4 uM and 4 uM, respectively) in assay buffer (2% DMSO in 1X PBS pH 7.4) was dispensed into all wells of a 1536-well assay plate (solid-bottom black plate; Greiner Bio One, Monroe, NC). 2. A Wako Pin-tool (Wako Automation, Richmond, VA) was used to transfer 16 nL of compounds (consisting of 7-plates in qHTS format, final concentration range 18.3 nM to 114 uM) or control MLS001163887 (final concentration range 1.22 nM to 40 uM). 3. Plates were centrifuged (121xg, 15 seconds) and incubated for 1 hour at room temperature protected from light. 4. Samples were read for fluorescence (Ex/Em = 525(20)/598(25) nm) on a ViewLux CCD imager (PerkinElmer). Data were normalized to Acetyl-MSTI (0% activity) and MSTI (100% activity) and the resulting percent inhibition data were fitted to a 4-parameter Hill equation using NCATS in-house software.
row,SMILES,outcome
1,COc1ccc2[nH]cc(CCNCc3ccc(Br)cc3)c2c1,inactive
2,C[C@H]1CCCC(=O)CCC/C=C/c2cc(O)cc(O)c2C(=O)O1,inactive
3,c1ccc2sc(SNC3CCCCC3)nc2c1,inactive
4,CC[C@H]1[C@@H]2C[C@H]3[C@@H]4N(C)c5ccccc5[C@]45C[C@@H](C2[C@H]5O)N3[C@@H]1O (some centres not stated),inactive
5,COc1ccc2c3c1O[C@H]1[C@@H](O)C=C[C@H]4[C@@H](C2)NCC[C@@]341,inactive
6,O=c1ccc2cc(O[C@@H]3O[C@H](CO)[C@H](O)[C@H](O)[C@H]3O)c(O)cc2o1,inactive
7,CC1CCCC(O)CCCCCc2cc(O)cc(O)c2C(=O)O1 (configuration not stated),inactive
